# Rows were chosen to be rich in hits. Some 28% of all compounds tested hit in one or more screens of this group.
# CYP2C9 inh: inhibitors of human CYP2C9. CYP2C9 Supersomes, luciferin-H conversion, luminescence. inhibition, % at 5 µM. P11712. 96,000 compounds, 20% hits;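 active means blocking of liver enzyme CYP2C9 beyond about 50% at 5 µM, limit read from the data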
# Target sequence (P11712 whole entry, looked up): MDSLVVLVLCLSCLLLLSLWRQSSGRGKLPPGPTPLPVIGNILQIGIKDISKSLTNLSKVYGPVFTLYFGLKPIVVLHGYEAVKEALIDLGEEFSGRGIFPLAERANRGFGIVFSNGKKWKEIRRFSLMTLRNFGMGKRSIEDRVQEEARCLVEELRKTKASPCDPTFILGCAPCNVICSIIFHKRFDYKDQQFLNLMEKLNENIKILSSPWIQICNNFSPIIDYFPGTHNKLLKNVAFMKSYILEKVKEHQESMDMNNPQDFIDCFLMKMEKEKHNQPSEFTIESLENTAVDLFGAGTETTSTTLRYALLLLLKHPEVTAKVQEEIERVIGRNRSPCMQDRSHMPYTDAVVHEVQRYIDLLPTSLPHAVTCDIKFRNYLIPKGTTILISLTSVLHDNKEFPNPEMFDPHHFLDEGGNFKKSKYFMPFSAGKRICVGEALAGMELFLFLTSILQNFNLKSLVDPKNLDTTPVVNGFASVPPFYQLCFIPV
# CYP2C9 activ: increases human cytochrome P450 2C9 activity; recombinant CYP2C9, luciferin-H conversion, luminescence; hits give high values; factor 1 = untreated enzyme, 0 = blocked; activation factor at 5 µM; 96,000 compounds, 1.4% hits; P11712; AID 1024;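 active means activation factor of 2 or more for CYP2C9 at a 5 µM dose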;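 further: 0 = sulfaphenazole-blocked wells and 1 = vehicle-only wells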
# Plk1 PBD FP: blocks phosphopeptide binding to human Plk1 polo box domain; 97,000 compounds, 0.13% hits; inhibition, %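 (tested at about 20 µM)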; Plk1 PBD phosphopeptide binding, fluorescence polarization; in the data active means inhibition above about 34%, passing the limit was not always enough
# CYP2C19 activ: increases human CYP2C19 enzyme activity; recombinant CYP2C19, luciferin-H EGE luminescence; hits give high values; 0 = fully inhibited enzyme, 1 = untreated enzyme; activation factor at 5 µM; 96,000 tested, under 10 active; AID 1025;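 active means activation factor of at least 2 at 5 µM in the primary screen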;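 further: 0 = wells with 2.5 mM tranylcypromine and 1 = vehicle-only wells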
# PLK1 inh: PLK1 (human) kinase inhibition | P53350 | recombinant PLK1 kinase, TR-FRET peptide phosphorylation | inhibition, % at 10 µM | 97,000 compounds, 0.53% hits | AID 619;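 active means inhibition of 50% or more in the single-concentration screen; inactive means inhibition below 50%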;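 further: 0% = DMSO max control and 100% = H-89 dihydrochloride min control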
# CYP2C19 inhib: human CYP2C19 inhibition; CYP2C19 Supersomes, luciferin-H EGE luminescence, 30 min; inhibition, % at 5 µM; 96,000 compounds, 21% hits; AID 778;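 active means CYP2C19 inhibition above a set limit at 5 µM in the primary screen, cut at about 50% in these data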;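 further: plate controls were negative control wells for no effect and 2.5 mM tranylcypromine positive control for full effect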
# An asterisk follows results filed as active; . = no result shown.
SMILES,CYP2C9 inh,CYP2C9 activ,Plk1 PBD FP,CYP2C19 activ,PLK1 inh,CYP2C19 inhib
CCOC(=O)CSC1=C(C#N)C(=O)NC2(CCCCC2)S1,61*,0.4,11,0.8,-5,24
COc1ccc(Cl)cc1S(=O)(=O)N1CCN(C(=O)COc2ccccc2)CC1,-60,1.6,20,0.4,-12,62*
O=C(Cn1nc(Cc2cccnc2)c2ccccc2c1=O)N1CCN(c2ccccn2)CC1,87*,0.1,-25,0.6,11,42
COc1ccc(-c2c(C#N)c(SCC(N)=O)nc3c2CCCC3)cc1,.,.,18,.,-8,.
Cc1cccc(Oc2ccc(C(=O)NC3CCSC3=O)cn2)c1C (centres undefined),13,0.9,-26,1.1,-6,-9
NC(=O)c1cnn2c(C(F)(F)F)cc(-c3ccc(F)cc3)nc12,-8,1.1,-10,1,-14,-3
CC1CCc2nc(NC(=O)C3COc4ccccc4O3)sc2C1 (centres undefined),16,0.8,32,1,12,-1
O=C(c1cc2nc(-c3cccs3)cc(C(F)(F)Cl)n2n1)N1CCCc2ccccc21,89*,0.1,2,0.7,-6,32
O=C(CC(Nc1ccccc1Cl)C(=O)OCC(=O)c1cccs1)c1ccccc1 (centres undefined),62*,0.4,-14,0.3,-4,65*
OC(COCc1ccccc1)CN1CCN(c2ccccc2F)CC1 (centres undefined),0,1,-17,1,-8,-2
Cc1ccc(C)c(-n2nnnc2SCC(=O)NCCC2=CCCCC2)c1,40,0.6,-17,0.2,-2,76*
Cn1c(SCC(=O)NCCc2ccccc2)nnc1-c1ccco1,-15,1.1,4,1.1,-8,-7
COC(=O)c1sc(NC(=O)c2cc3c(s2)CCCC3)nc1C,0,1,-4,0.9,-3,11
CCCCCOc1ccc(Cl)cc1CN1CCOCC1,54*,0.5,-4,0.1,-5,90*
Cc1ccc(NC(NC(=O)c2cccs2)C(Cl)(Cl)Cl)cc1C (centres undefined),56*,0.4,-10,0.9,3,12
C=C1Cn2c(nnc2-c2ccc(Cl)cc2)S1,-32,1.3,-12,0.6,-2,44
O=C(NC1CCN(Cc2ccccc2)CC1)C1CCCN(S(=O)(=O)c2cccc3nonc23)C1 (centres undefined),-15,1.1,13,0.5,-31,53*
O=S(=O)(NCCOc1ccc(F)cc1)c1ccc2c(c1)OCCO2,-144,2.4*,-28,0.1,-10,91*
CCOC(=O)CCC(NC(=O)c1ccc(NCN2C(=O)c3ccccc3C2=O)cc1)C(=O)OCC (centres undefined),55*,0.4,7,0.8,-13,18
CCOC(=O)N1CCC(NC(=O)C2CCN(S(=O)(=O)c3c(C)noc3C)CC2)CC1,-17,1.2,-1,1,-5,-2
O=C(c1ccc2c(c1)OCO2)N1CCN=C1SCc1cccnc1,67*,0.3,14,0.2,-14,76*
c1ccc2sc(N3CN(CCN4CCOCC4)CN(c4nc5ccccc5s4)C3)nc2c1,24,0.8,.,0.7,.,34
CC(=O)c1c(C)[nH]c(C(=O)CSc2nnc(-c3cccs3)n2Cc2ccccc2)c1C,72*,0.3,-22,0.3,-2,73*
Cc1ccc(OCC(=O)NNC(=O)C2CCN(c3nc(C)cc(C)n3)CC2)cc1,0,1,-10,0.9,-10,12
Cc1nn(-c2cc(N3CCOCC3)ccc2[N+](=O)[O-])c(=O)c2ccccc12,20,0.8,-3,1,1,-5
SMILES,CYP2C9 inh,CYP2C9 activ,Plk1 PBD FP,CYP2C19 activ,PLK1 inh,CYP2C19 inhib
COC(=O)C1=C(C)NC(C)=C(C(=O)OC)C1c1ccccc1OCc1c(C)no[n+]1[O-],89*,0.1,0,0.3,-9,71*
O=C1NC(c2ccco2)Nc2ccccc21 (centres undefined),23,0.8,-19,1,-9,5
COc1cc(C2C(C#N)=C(N)N(Nc3ccccc3)C3=C2C(=O)CC(C)(C)C3)ccc1OCc1ccccc1 (centres undefined),79*,0.2,13,0.8,-8,21
CC1Cc2ccccc2N1Cc1nc2scc(-c3cccs3)c2c(=O)[nH]1 (centres undefined),95*,0,-19,0.3,-15,75*
Cc1ccsc1C(=O)N(c1nc2ccccc2s1)c1c(C)cccc1C,12,0.9,-10,1.1,-6,-10
COc1ccc(C2c3c(oc4ccccc4c3=O)C(=O)N2c2ccc(C)cn2)cc1OC (centres undefined),26,0.7,-11,0.9,-20,14
CCCc1cc(=O)[nH]c(SCC(=O)c2cc(C)n(C(C)COC)c2C)n1 (centres undefined),.,.,1,.,-7,.
COc1ccc(S(=O)(=O)N/N=C(/C)c2ccc(Cl)cc2)cc1,79*,0.2,7,0.2,-2,84*
O=C(c1ccc(F)cc1)N1CCN(c2ccc([N+](=O)[O-])c(N3CCCCC3)c2)CC1,62*,0.4,11,0.8,-15,19
COc1cc(C(=O)NCCC(=O)NCCCN2CCCCC2)cc(OC)c1OC,-2,1,.,1.1,.,-5
Cc1ccc(CNc2cc(-c3nn4c(C)nnc4s3)ccc2C)s1,54*,0.5,-19,0.7,-2,28
NC(=O)c1ccc(-n2nnnc2SCC(=O)Nc2ccccc2-c2ccccc2)cc1,24,0.8,-5,0.6,11,37
O=C(Nc1ccc2c(c1)OCCO2)C1CCCN(S(=O)(=O)c2cnc[nH]2)C1 (centres undefined),62*,0.4,-27,0.9,-12,14
Cc1ccc(C)c(N2CCN(C(=O)c3ccc(CS(=O)(=O)c4ccccc4C)o3)CC2)c1,69*,0.3,5,0.7,-10,35
O=C(c1ccccc1F)N1CCN(Cc2ccccc2F)CC1,59*,0.4,-23,0,-27,96*
CC1=CC(C)(C)N(C(=O)CN2C(=O)c3ccccc3C2=O)c2ccc(C)cc21,.,.,-1,.,-11,.
COc1ccc(CCNC(=O)CCCn2c(SCC#N)nc3ccccc3c2=O)cc1OC,65*,0.4,-3,0.6,-7,39
Cc1sc2c(c1C)c(=O)nc1n2Cc2ccccc2-1,-34,1.3,18,1,-11,-3
CCCCN1C(=O)c2ccc(C(=O)Nc3c(N)n(CCCC)c(=O)n(C)c3=O)cc2C1=O,56*,0.4,.,0.9,.,8
CCC(CC)COC(=O)C(C#N)c1nc2ccccc2nc1N1CCN(CC)CC1 (centres undefined),64*,0.4,-8,0.2,-6,82*
CCCCN(C)C(=O)CSc1nc(NCc2ccc(OC)cc2)c2ccccc2n1,44,0.6,-18,0.5,-6,54*
Cc1ccc(Cn2ccc(=O)c(OCc3c(Cl)cccc3Cl)c2C)cc1,45,0.6,-10,0.3,-8,65*
COc1ccc(S(=O)(=O)NCc2cccs2)cc1,-16,1.2,6,0.1,-11,95*
CCOc1ccc(-c2cc(N)n(S(=O)(=O)c3ccc(OC)cc3)n2)cc1,44,0.6,-24,1.1,-24,-6
CCc1ccc2[nH]c(=O)c(CN(CCN(C)C)C(=O)Nc3ccccc3OC)cc2c1,12,0.9,-22,0.8,-7,16
